Data on 40 sequences can be found in the supplement of paper PMC6555819.

This test relates to PPARg DBDmut:RXRa IVT, anti-PPARg (DBD mutation: PPARg1 K132A/R137A, NR concentration 270 nM, RXRa partner concentration 90 nM). The test is described as follows: PBM binding z-score (relative to random genomic background probes); higher = stronger binding; sequences stand for … in GC…GCGATTGACAGCGTAGAATGAAGG
In short, it runs like this: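 For binding z-scores, the reference was random background probes on custom Agilent 4×180K protein-binding microarrays. These arrays were incubated 1 h with ligand-free nuclear receptor dimers in PBS pH 7.4, 2% milk, 0.02% Triton X-100, 1 mM DTT, 0.2 mg/mL BSA and 0.4 mg/ml salmon testes DNA. Fluorescence was scanned after antibody detection of each partner (one per run) and regression-normalized.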
GCAGACAGGTGAAACGCAGATAACTCAGGGTGGC: the PBM binding z-score is 0.243.

Sequence AGAATGAGGTTAAGATCACGGAAACAGAATACAT registered a PBM binding z-score of 1.28. With ATCGAAAGGTCGTAGGTGAGTATACCCACCCGAA, the PBM binding z-score was 1.08. Regarding CCTATTAGTCGACCATAAGGGCAACCGAAGCTCG, the PBM binding z-score amounted to 0.93. ACAGACAGGTGATGGAGGTAACTCAGGCTATCAT yielded a PBM binding z-score of 0.159. Under TCTAGCAGGCCAGAGGGTCACTCCAGAGGTACGG stands -1.43. For AGAACTAGGGCACGCTGAGTTGATAGCAGAGTAG, the PBM binding z-score amounted to 3.17. The result for CGTCAAAGTTCAAGGTAACTTAACAGAAAGCAGC reads 0.657; that for CCTAGCAGGCCAAACTGGGTCACTCAAGGCTTGA, -0.371; that for TAAATGAGGTTATAAGATCAGGGAACGTTGCAAA, 1.59.

Turning to CCTACTGGGCCACGAAAGGTCATTAATTCAGTGA, the PBM binding z-score was 1.7. For GCTGCTAGGTCAACTGATGGACAGCTAAAGCTCG, the PBM binding z-score is -0.737. For the sequence AATCGGAGGACAAAGGTCAGAGCTACGCCAGTGA, the PBM binding z-score turned out to be 0.0778.

In turn, TCGAGTAGGTTAGTCGGGGCATTCAGCCAACATA showed a PBM binding z-score of -0.526.

As to TCATATAGGTAAACAGGTGAAATTCCGTAAGTTA, the PBM binding z-score was determined as 1.27. The sequence CGAACTAGGTCATCCAGGACAGTGAGTACATTGA yielded a PBM binding z-score of 2.59. In turn, ATACCAAGGTGATCGTGAGGTCGCTGATACTAAC registered a PBM binding z-score of 0.343. Under TCGAGTAGGTTCGTCGGGGCATTCAGCCAACATA stands -1.34; under TAGCCTAGGTCAGATAGGGCCAGTATACGCTATA, 0.269; under CAAACTAGGTCACCGGAAGGTCACAGTCCGCATG, 2.66. The sequence CACACTAGGTCAAGGTCAAAGTCGGTTTGTGCCA showed a PBM binding z-score of 6.91. With ACTATTAGTTGAGACGAGGGCAACCAATAGGTTG, the PBM binding z-score worked out at 0.202.

Sequence ATATGTAGGGTAGCTGGGGTCATTCAGACTAGGC displayed a PBM binding z-score of 1.65.

As to CCGAGTAGGATATGGGGCATTCAGGCAACGGTGA, the PBM binding z-score is -0.179. The sequence ATCGACAGGTCGTGAGGTGAGTATACAGAAAGGC had a PBM binding z-score of -0.374. Turning to GCGTCTGGGGCATCAGCAGGTTACCATAACTTAA, the PBM binding z-score is -0.946. As for CCGACTGGGGCAAGGCTACCATAACGCACAGCCA, the PBM binding z-score is -0.229. On to CAAACTAGGTCACCGGTAGGTCAAAGTCCGCATG, for which the PBM binding z-score was determined as 3.98.

Regarding TCTTGTAGATCAGCAGTTTAAGAAAGCTGGCCAA, the PBM binding z-score was found to be 0.167.

The sequence CAGCCTAGGTCAGGCCCAGTATAGGAGGAACGTT returned a PBM binding z-score of -0.686. Under ATATATAGGTTAGCTGGGGTCATTCAGACTAGGC stands 2.35.

GCTTACGGTTCAAAGGTTATAGCATGAATAGAAT showed a PBM binding z-score of 0.711. Sequence AGAATGAGGTTACCGAAGATCAGGGAAACGCTTG came in with a PBM binding z-score of 0.906. Under AGAATGAGGTTATCCGTAGATCAGGGAAGAAAGT stands 0.156; under TGAATGAGGTTAAAGATCAGGGAACGTGGCGTCG, 0.612; under AGAATGAGGGTATTAAGATCAGGGAATTGCGGTC, 0.443.

The sequence CTACCAACGTGAACAAGGTCGTTGATTACTATTC came in with a PBM binding z-score of 0.577. In the case of ACTAGTCGGTCAGCTGAGGTCACACACAATTCGG, the PBM binding z-score was 0.395.

Consider CCTTGGAGGACAGAAGGTCAGAGCTGTCCGCTTT, for which the PBM binding z-score was -1.14. The result for TGTCAAGGTTCAAAGGTAACGTAAGTATCCACAC reads 0.246.
